# The panel holds about 83,000 compounds, 20% with a hit somewhere; the sample as a whole holds those more often.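 Compound tested at a single concentration for 48 hours in 96-well plates; a percent growth value below 10 was scored as active.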 Values without a mark were called inactive. Active and inactive are the calls of the source.
# System: HL-60(TB) leukemia
# Assay: NCI-60 one-dose screen, 48 h (100 = growth as untreated, 0 = no growth, -100 = all killed)
# Conditions: 10 µM unless noted
row,SMILES,growth
1,CC[C@H]1OC(=O)[C@H](C)[C@@H](O[C@H]2C[C@@](C)(OC)[C@@H](O)[C@H](C)O2)[C@H](C)[C@@H](O[C@@H]2O[C@H](C)C[C@H](N(C)C)[C@H]2O)[C@](C)(OC)C/C(C)=C2/O[C@@]1(C)C=C2C,41.4%
2,Cc1nc(N)sc1C(=O)NCCO,167%
3,O=C1c2cccc3cccc(c23)C(=O)N1CCCCCN1CCN(CCCCCOc2ccc(-c3nc4ccc(N5CCOCC5)cc4[nH]3)cc2)CC1,3.01% (active)
4,Cc1nc([C@H]2CC[C@H]3[C@@H]4CCC5=CC(=O)CC[C@]5(C)[C@H]4CC[C@]23C)cs1,4.93% (active)
5,CC(C)=CCC[C@](C)(O)[C@H]1CC[C@]2(C)[C@@H]1CC[C@@H]1[C@@]3(C)C/C(=C/c4ccc(Br)cc4)C(=O)C(C)(C)[C@@H]3CC[C@]12C,92.9%
6,C=CC(=O)N1CCC(Oc2cc3c(Nc4ccc(Cl)c(Cl)c4F)ncnc3cc2OC)CC1,24.7%
7,O=C(O)CSCC(=O)Nc1cc(C(F)(F)F)ccc1Cl,102%
8,NC1(N2SC(S)=C3CCCC=C32)CCCCC1,89.6%
9,N#Cc1c(-c2ccccc2)nc(SCC(=O)N2CCOCC2)[nH]c1=O,55.9%
10,COc1cc2c(cc1-c1c(C)noc1C)ncc1nc(C3CCCC3)n([C@H](C)COC(F)F)c12,27.8%
11,CN(C)CCC(=O)C1CC1,93.9%
12,COc1cc(C2CC(c3ccc(Cl)cc3)=NN2C=O)ccc1Oc1ccnc2cc(Cl)ccc12 (stereo not given),85.9%
13,Cc1ccc(Nc2cc(N)nc(N)n2)cc1,99.6%
14,O=Cc1c[nH]c2ccc(NC(=O)OCc3ccccc3)cc12,200%
15,CCOC(=O)C(Br)=P(c1ccccc1)(c1ccccc1)c1ccccc1,94.2%
16,O=C1NC(=O)C(=Cc2cn(Cc3ccccn3)c3ccccc23)C(=O)N1,101%
17,CCOC(=O)c1cc2c(n1Cc1cc(OC)cc(OC)c1Br)-c1nc(NC(C)=O)sc1CCC2,43.1%
18,CCCC(CCC)(C(N)=O)C(=O)O,104%
19,COC1/C=C/OC2(C)Oc3c(C)c(O)c4c(O)c(c(/C=N/N(c5ccccc5)c5ccccc5)c(O)c4c3C2=O)NC(=O)C(C)=C/C=C/C(C)C(O)C(C)C(O)C(C)C(OC(C)=O)C1C (stereo not given),53.1%
20,CNc1ccc(-c2cc(=O)oc3ccc(Cl)cc23)cc1,-13.5% (active)

row,SMILES,growth
1,Cc1[nH]c2ccccc2c1C1=CC(=O)C=CC1=O,12.4%
2,COc1ccc(/C=C/C(=O)c2ccc(Oc3ncnc4ccccc34)cc2)cc1OC,54.7%
3,COc1nc2ccccc2cc1/C=[N+](\[O-])c1ccccc1,-18.5% (active)
4,CSC1=NCCCC1,99.8%
5,CC(=O)NNC(=O)c1sc(NC(C)=O)nc1C,101%
6,CSc1nc2ccc(C)cc2cc1/C=C1/C=C(c2ccccc2)NC1=O,87.4%
7,Cc1ccc2cc3c(N)c4c(C)ccc(C)c4nc3nc2c1,12.6%
8,O=[N+]([O-])c1c(O)c(CNCCCO)cc(CNCCCO)c1O,75.8%
9,Nc1c(C(=O)c2ccccc2)nnc2ncnn12,105%
10,NNc1ccccc1C(=O)O,49.1%
11,O=C(CNC1CCCCC1)Nc1ccc(-c2nc3ccccc3s2)cc1,66.8%
12,CN1C(=O)N(C)C2C1NN=c1s/c(=C\c3ccc(Br)cc3)c(=O)n12 (stereo not given),-13.8% (active)
13,Nc1ccc2c(S(=O)(=O)O)ccc(S(=O)(=O)O)c2c1,76.2%
14,N#Cc1ccc(/C=C/c2cn(-c3ccccc3)nc2-c2cccc([N+](=O)[O-])c2)cc1,82.4%
15,CC(=O)C1CCC2C3CC(F)C4=CC(=O)CCC4(C)C3C(O)CC12C (stereo not given),94.2%
16,CCOC(=O)CSc1nc2ccccc2c(=O)n1Cc1ccc(S(N)(=O)=O)cc1,100%
17,O=C(Oc1c(Cl)c(Cl)c(Cl)c(Cl)c1Cl)C1CCCN1C(=O)OCc1ccccc1 (stereo not given),-12.5% (active)
18,CC(=O)c1cc2c(o1)C(=O)c1ccccc1C2=O,-36.5% (active)
19,COc1cc2ncnc3c2cc1OCCCCCN(C)Cc1ccc(Br)cc1N3,33.7%
20,CC1=NN(C(=O)c2nn(-c3ccc(Cl)cc3)cc2O)C(=O)C1,5.71% (active)
